Measured values taken from PubChem BioAssay.
Results filed as inconclusive are left out. Active and inactive are the calls of the source.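 The calls were made as follows, unless noted: active = viability at or below 27.92% in each of two runs, the all-compound median minus 4 SD; inconclusive = no clear call, values can overlap the other calls; inactive = the rest.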

Key:
[1] = reducers of endogenous Her2 protein level, primary screen, SKBR3 breast tumor cells, AlphaScreen, ATP viability (AID 461;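 active = Her2 level under about 52% in both replicate screens, with viability over 70% of control, limit read from the data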;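 as to Her2 level: lower value means less Her2 protein in the cells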;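 as to viability: percent of carrier control wells set as 100% viability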); conditions: 18-24 h, measured here: SKBR3 viability, ATP luminescence, at 10 µM
[2] = target: Receptor tyrosine-protein kinase erbB-2 (Homo sapiens) (UniProt P04626); assay: as above; conditions: 18-24 h, at 10 µM, stronger effect = lower value
Receptor tyrosine-protein kinase erbB-2 (Homo sapiens), sequence (P04626 whole entry, looked up): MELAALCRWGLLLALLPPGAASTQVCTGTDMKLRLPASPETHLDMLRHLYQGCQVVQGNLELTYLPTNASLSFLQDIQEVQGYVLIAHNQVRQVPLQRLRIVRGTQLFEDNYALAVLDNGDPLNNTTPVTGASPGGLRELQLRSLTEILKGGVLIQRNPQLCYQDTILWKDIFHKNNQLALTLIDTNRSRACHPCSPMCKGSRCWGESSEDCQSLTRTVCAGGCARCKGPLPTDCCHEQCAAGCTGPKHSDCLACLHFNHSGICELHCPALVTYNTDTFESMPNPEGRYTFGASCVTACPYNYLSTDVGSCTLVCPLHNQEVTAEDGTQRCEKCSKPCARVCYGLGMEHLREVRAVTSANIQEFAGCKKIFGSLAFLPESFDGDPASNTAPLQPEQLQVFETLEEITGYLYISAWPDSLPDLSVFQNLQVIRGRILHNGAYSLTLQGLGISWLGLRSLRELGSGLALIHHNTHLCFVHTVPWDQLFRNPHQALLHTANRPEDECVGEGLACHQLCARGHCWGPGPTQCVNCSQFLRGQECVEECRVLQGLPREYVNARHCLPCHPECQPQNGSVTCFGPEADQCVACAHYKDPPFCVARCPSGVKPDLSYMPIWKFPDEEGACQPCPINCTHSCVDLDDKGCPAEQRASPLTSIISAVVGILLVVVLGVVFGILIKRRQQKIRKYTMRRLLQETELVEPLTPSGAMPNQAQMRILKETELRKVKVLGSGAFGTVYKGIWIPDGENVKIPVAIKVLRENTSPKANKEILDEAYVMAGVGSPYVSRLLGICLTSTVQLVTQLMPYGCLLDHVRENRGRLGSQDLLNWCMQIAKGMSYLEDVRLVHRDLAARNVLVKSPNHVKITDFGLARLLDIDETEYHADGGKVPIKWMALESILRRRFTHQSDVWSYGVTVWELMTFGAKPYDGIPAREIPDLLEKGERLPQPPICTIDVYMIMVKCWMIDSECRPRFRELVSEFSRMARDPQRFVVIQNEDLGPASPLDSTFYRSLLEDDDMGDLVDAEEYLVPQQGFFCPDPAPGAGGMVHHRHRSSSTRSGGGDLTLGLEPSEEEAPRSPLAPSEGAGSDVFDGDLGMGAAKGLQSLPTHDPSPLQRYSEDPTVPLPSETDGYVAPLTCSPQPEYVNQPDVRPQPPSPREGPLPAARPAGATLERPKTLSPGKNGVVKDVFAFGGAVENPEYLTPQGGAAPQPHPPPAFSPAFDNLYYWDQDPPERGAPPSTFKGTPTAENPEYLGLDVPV

[3] = SK-BR-3 cell growth inhibitors, pilot screen, 24 h, human (AID 572;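 active = viability at or below 10% of carrier control in both of two separate runs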;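 also: compound exposure lasted between 18 and 24 h rather than exactly 24 h; 100% = carrier-treated control wells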); conditions: SK-BR-3 viability, CellTiter-Glo luminescence, at 10 µM, stronger effect = lower value
[4] = HUVEC growth inhibition – cell-based, human, primary screen (AID 575;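 active = viability at or below 30% in both replicate assays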;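 also: 100% = median of untreated cell wells with 0.1% DMSO on each plate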); conditions: HUVEC proliferation, CellTiter-Glo luminescence, 72 h; at 10 µM; stronger effect = lower value
[5] = growth inhibitors of H69AR lung tumor, primary screen, human, duplicate replicates (AID 580;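 active = viability at or under a set limit in both replicates, limit being median viability minus 3 SD, cut at about 48% in these data, passing the limit was not always enough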;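 also: 100% = mean luminescence of untreated wells and 0% = no signal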); conditions: H69AR lung tumor cells viability, ATP luminescence, 72 h; at 10 µM; stronger effect = lower value
[6] = reversal of MRP1-mediated doxorubicin resistance, pilot screen, H69AR cells, doxorubicin co-treatment (AID 601;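 active = viability loss from added drug above about 55%, and viability with drug at most 40%, in both replicates, limit read from the data, passing the limit was not always enough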); conditions: CellTiter-Glo, 72 h, at 10 µM; for differential viability (reversal): stronger effect = higher value
[7] = 384-well plate pilot, post-Golgi transport modulator project, inhibition of yeast transport mutant growth (AID 636; in the data active = inhibition above about 31%); conditions: absorbance 615 nm, about 18 h, stronger effect = higher value
[8] = growth suppression of yeast trafficking mutant, preliminary HTS, modulators of trafficking downstream of Golgi apparatus project, 1536-format plate, OD 615 nm (AID 637; in the data active = inhibition above about 30%); conditions: yeast transport mutant growth, absorbance 615 nm, 18 h; stronger effect = higher value
[9] = OD615 S. cerevisiae growth inhibition, permissive medium, pilot counter-assay, permissive growth control for S. cerevisiae lifespan shortening project (AID 705;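 active = growth inhibition above 25% in both replicates, a cutoff set 3 SD above the mean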); conditions: OD615, 24 h, at 10 µM, stronger effect = higher value
[10] = Restrictive medium S. cerevisiae growth inhibition, OD615, pilot screen of yeast lifespan reduction project, restrictive growth control (AID 706;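 active = growth inhibition above a set limit, 3 SD over mean compound inhibition, in both replicates, cut at about 43% in these data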;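 also: modified DeaD lifespan yeast strain shifted to restrictive glucose medium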); conditions: OD615, 48 h, at 10 µM, stronger effect = higher value
[11] = viability gain of MRP-1-high H69AR cells under doxorubicin, pilot screen, MRP-1 activator project, CellTiter-Glo, duplicate (AID 807;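 active = viability increase at or above a cutoff of the median across tested compounds plus 3 SD, cut at about 8.5% in these data, passing the limit was not always enough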;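 also: compound pretreatment 18-22 h then 72 h combined with doxorubicin; 0% = doxorubicin alone and 100% = vehicle without doxorubicin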); conditions: H69AR viability with doxorubicin, CellTiter-Glo luminescence; at 10 µM; stronger effect = higher value
[12] = growth suppression of beta-catenin knockout HCT116, pilot screen, human colon tumor cells (AID 823;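 active = cell viability at or below a set limit in both duplicate runs, the limit being the all-compound median minus 4 SD, cut at about 23% in these data, passing the limit was not always enough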;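 also: 0% = wells killed by 20 µM Hyamine and 100% = untreated DMSO cell wells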); conditions: CellTiter-Glo, 60 h, at 10 µM, stronger effect = lower value
[13] = growth suppression of PTEN-deleted HCT116, pilot screen, cell-based, HCT116 clonal line, CellTiter-Glo (AID 824); conditions: 60 h, at 10 µM, stronger effect = lower value;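 also: 0% = 20 µM Hyamine control and 100% = vehicle cell control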
[14] = inhibitors of the yeast RAM network, pilot screen, dse1pr::URA3 reporter, 5-FOA selection (AID 869;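 active = inhibition over a set limit, the all-compound mean plus 3 SD, in both replicate runs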;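 also: 0% = DMSO wells with no growth and 100% = 10 µM 1-NA-PP1 with full growth; RAM network block rescues cells from 5-FOA so hits raise OD615 growth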); conditions: S. cerevisiae dse1pr::URA3 5-FOA growth, OD615, 2 d; at 10 µM; stronger effect = higher value; strain carries analog-sensitive mutant Cbk1 kinase
[15] = RAM signaling pathway blockade in yeast – S. cerevisiae, Pdr1DBD-CYC8 efflux-inhibited sensitized strain, primary screen (AID 1298;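 active = RAM network inhibition above 8.4% in each of two replicates, 3 SD over the compound average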;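 also: 0% = DMSO untreated cells without growth and 100% = 10 µM 1-NA-PP1 full growth; higher means more yeast growth rescued from 5-FOA killing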); conditions: S. cerevisiae cbk1-as DSE1-URA3 strain, 5-FOA growth OD615, 2 d; at 50 µM; stronger effect = higher value
[16] = H69AR cells + 2 uM doxorubicin, measured here: viability with 2 uM doxorubicin, stronger effect = lower value
[17] = H69AR cells, compound alone cytotoxicity

Row | Compound | viability [1] [%] | Her2 level [2] | viability [3] | viability [4] | viability [5] | differential viability (reversal) ([6]; H69AR cells + 2 uM doxorubicin) | viability [6, 16] [%] | viability [6, 17] [%] | inhibition [7] | inhibition [8] | growth inhibition [9] | growth inhibition [10] | viability increase [11] | viability [12] | viability [13] | inhibition [14] | RAM network inhibition [15]
1 | Cc1ccnc(SCCn2c(N3CCN(Cc4ccccc4)CC3)nc3c2c(=O)[nH]c(=O)n3C)n1 | 85 | 93.5% (inactive) | 85% (inactive) | 91.7% (inactive) | 87.5% (inactive) | -0.99% (inactive) | 88.4 | 87.5 | -3.6% (inactive) | -4.59% (inactive) | 3.26% (inactive) | 0.065% (inactive) | -1.27% (inactive) | 95.7% (inactive) | 99.3% (inactive) | 0.145% (inactive) | 2.81% (inactive)
2 | Cn1c(/C=N/n2cnnc2)nc2ccccc21 | 100 | 78% (inactive) | 100% (inactive) | 105% (inactive) | 83.4% (inactive) | -14.4% (inactive) | 97.8 | 83.4 | -0.26% (inactive) | -5% (inactive) | -4.11% (inactive) | -2.04% (inactive) | -3.76% (inactive) | 94% (inactive) | 94.2% (inactive) | 0.41% (inactive) | 5.84% (inactive)
3 | Cc1c(C(=O)OCc2ccccc2)[nH]c2c1C(=O)CC(c1ccco1)C2 (stereo not drawn) | 86.5 | 40.5% (active) | 86.5% (inactive) | 7.06% (active) | 6.48% (active) | -2.23% (inactive) | 8.71 | 6.48 | 4.87% (inactive) | -0.5% (inactive) | -15.1% (inactive) | -7.56% (inactive) | -4.85% (inactive) | 16.3% (active) | 18.2% (active) | 1.69% (inactive) | 1% (inactive)
4 | CCN(C(=O)c1cc(Cl)ccc1OC)c1ccccc1 | 91.5 | 110% (inactive) | 91.5% (inactive) | 95.6% (inactive) | 103% (inactive) | 2.06% (inactive) | 101 | 103 | 1.04% (inactive) | -10.3% (inactive) | -16.1% (inactive) | -19.6% (inactive) | -2.05% (inactive) | 89.5% (inactive) | 90% (inactive) | 2.85% (inactive) | 3.26% (inactive)
5 | COc1nc(Oc2ccc(=O)n(C)n2)nc(N(C)C)n1 | 81 | 107% (inactive) | 81% (inactive) | 88.5% (inactive) | 92.7% (inactive) | -2.47% (inactive) | 95.1 | 92.7 | 1.67% (inactive) | -9% (inactive) | -3.33% (inactive) | 0.62% (inactive) | 0.29% (inactive) | 95.2% (inactive) | 101% (inactive) | 2.61% (inactive) | 1.59% (inactive)
6 | Cc1c(C)c2ccc(OC3CCCCC3=O)cc2oc1=O (stereo not drawn) | 100 | 112% (inactive) | 100% (inactive) | 82.6% (inactive) | 85.8% (inactive) | 10.4% (inactive) | 75.4 | 85.8 | -1.92% (inactive) | -2.67% (inactive) | -16.6% (inactive) | -7.25% (inactive) | 0.57% (inactive) | 104% (inactive) | 101% (inactive) | 0.48% (inactive) | 1.93% (inactive)
7 | COC(=O)CSc1nc2nc(C)cc(C)n2n1 | 99 | 96.5% (inactive) | 99% (inactive) | 88.8% (inactive) | 99.7% (inactive) | 5.46% (inactive) | 94.3 | 99.7 | -3.73% (inactive) | 3.17% (inactive) | -2.5% (inactive) | 1.47% (inactive) | -0.51% (inactive) | 97.7% (inactive) | 91.2% (inactive) | 2.01% (inactive) | 2.93% (inactive)
8 | CCN(C1CCCCC1)S(=O)(=O)c1ccc(S(=O)(=O)N2CCN(CCC#N)CC2)cc1 | 105 | 114% (inactive) | 105% (inactive) | 75.8% (inactive) | 87.8% (inactive) | -10.4% (inactive) | 98.3 | 87.8 | -1.28% (inactive) | -3.5% (inactive) | 4.85% (inactive) | 3.67% (inactive) | -3.47% (inactive) | 86.6% (inactive) | 85.9% (inactive) | 0.645% (inactive) | -1.33% (inactive)
9 | COc1cc(C2NC(=O)NC(C)=C2C(=O)OCC2CCCO2)ccc1O (stereo not drawn) | 90.5 | 86.5% (inactive) | 90.5% (inactive) | 94.4% (inactive) | 103% (inactive) | 5.47% (inactive) | 97.4 | 103 | -6.08% (inactive) | -2.13% (inactive) | -7.94% (inactive) | -14.9% (inactive) | -1.14% (inactive) | 91.1% (inactive) | 88.3% (inactive) | 1.59% (inactive) | 1.93% (inactive)
10 | CCCCCCn1c(SCC(=O)OC)nc2c1c(=O)[nH]c(=O)n2C | 100 | 90% (inactive) | 100% (inactive) | 81.1% (inactive) | 70.9% (inactive) | 0.365% (inactive) | 70.6 | 70.9 | -4.8% (inactive) | 1.33% (inactive) | -12.9% (inactive) | 9.17% (inactive) | -1.89% (inactive) | 98.6% (inactive) | 103% (inactive) | 0.08% (inactive) | 2.66% (inactive)
11 | COc1ccc(NC(=O)C2Cc3ccccc3C(=O)O2)cc1 (stereo not drawn) | 90 | 92.5% (inactive) | 90% (inactive) | 104% (inactive) | 91.8% (inactive) | 5.95% (inactive) | 85.9 | 91.8 | -2.53% (inactive) | -1.67% (inactive) | 1.22% (inactive) | 1.67% (inactive) | 0.31% (inactive) | 105% (inactive) | 104% (inactive) | 1.79% (inactive) | 3.16% (inactive)
12 | O=C(NCc1ccc2c(c1)OCO2)C1CCCN(S(=O)(=O)c2cccc3cccnc23)C1 (stereo not drawn) | 95.5 | 85% (inactive) | 95.5% (inactive) | 70% (inactive) | 83.3% (inactive) | 5.17% (inactive) | 78.1 | 83.3 | -4.93% (inactive) | 4% (inactive) | -10.4% (inactive) | -10.5% (inactive) | -2.13% (inactive) | 84.9% (inactive) | 80.7% (inactive) | 0.32% (inactive) | 5.25% (inactive)
13 | COc1ccc(S(=O)(=O)N(C)C2CCN(C)CC2)cc1 | 108 | 98% (inactive) | 108% (inactive) | 93.2% (inactive) | 93.4% (inactive) | 11.1% (inactive) | 82.3 | 93.4 | -4.8% (inactive) | -2% (inactive) | -6.05% (inactive) | -10.2% (inactive) | -3.82% (inactive) | 100% (inactive) | 96.9% (inactive) | 0.835% (inactive) | 5.99% (inactive)
14 | CC(=O)NC(C)c1nc2ccccc2n1C(C)C (stereo not drawn) | 90 | 106% (inactive) | 90% (inactive) | 88.1% (inactive) | 93.9% (inactive) | 12.4% (inactive) | 81.5 | 93.9 | -2.8% (inactive) | -2% (inactive) | -5.54% (inactive) | -15.8% (inactive) | -2.65% (inactive) | 84.8% (inactive) | 90% (inactive) | 3.16% (inactive) | -0.31% (inactive)
15 | Cc1ccc(S(=O)(=O)Cc2ccc(C(=O)N3CCN(Cc4ccccc4)CC3)o2)cc1 | 86.5 | 80.5% (inactive) | 86.5% (inactive) | 106% (inactive) | 85.8% (inactive) | -8.85% (inactive) | 94.6 | 85.8 | -0.9% (inactive) | 3.5% (inactive) | 0.06% (inactive) | -3.51% (inactive) | -1.59% (inactive) | 97.3% (inactive) | 94.9% (inactive) | 1.59% (inactive) | 6.48% (inactive)
16 | COc1cccc(C2=NOC(C(=O)Nc3cc(C)nn3-c3ccccc3)C2)c1OC (stereo not drawn) | 93 | 91% (inactive) | 93% (inactive) | 68.7% (inactive) | 28.6% (active) | -43.9% (inactive) | 72.5 | 28.6 | 2.31% (inactive) | -1.83% (inactive) | 1.31% (inactive) | 12% (inactive) | -5.04% (inactive) | 68.3% (inactive) | 60.2% (inactive) | 2.12% (inactive) | -0.06% (inactive)
17 | Cc1cccc(-n2ncc3c(N(CCO)CCO)ncnc32)c1 | 97 | 91.5% (inactive) | 97% (inactive) | 78.7% (inactive) | 90% (inactive) | 11.3% (inactive) | 78.7 | 90 | -5.2% (inactive) | -1.97% (inactive) | -0.18% (inactive) | 0.945% (inactive) | -1.41% (inactive) | 94.9% (inactive) | 101% (inactive) | 2.43% (inactive) | -0.31% (inactive)
18 | COc1ccccc1NC(=O)N1CCN(c2cccc(C(F)(F)F)c2)CC1 | 89 | 98.5% (inactive) | 89% (inactive) | 78.1% (inactive) | 95.2% (inactive) | 16.9% (inactive) | 78.2 | 95.2 | -3.11% (inactive) | -10.3% (inactive) | -10.8% (inactive) | 3.75% (inactive) | 2.13% (inactive) | 89.5% (inactive) | 84.7% (inactive) | 0.115% (inactive) | 2.91% (inactive)
19 | COc1ccc(-c2cnc(SCC(=O)Nc3ccc4c(c3)OCO4)n2Cc2ccco2)cc1 | 102 | 70.5% (inactive) | 102% (inactive) | 76.9% (inactive) | 83.4% (inactive) | -9.64% (inactive) | 93.1 | 83.4 | 0.39% (inactive) | -6.03% (inactive) | 1.77% (inactive) | 10.1% (inactive) | -3.05% (inactive) | 67.4% (inactive) | 67.4% (inactive) | 1.66% (inactive) | 0.61% (inactive)
